Over roughly 59,000 sequences, the read-out has its median near -0.00055; the lowest 2% begin near -2. The entries come from a sample that favours the lowest values as a whole.

The assay in a line: Identification of proteins required for the processing of the EWS-FLI1 nascent transcript.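 Further: robust z of luciferase light less the median z of siRNAs with the same seed.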 The conditions noted are these: TC32 Ewing sarcoma NR0B1-luc vs CMV-luc (EWS-FLI1 target promoter against control promoter), 48 h; screened at 20 nM (by protocol). In short, it runs like this:
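Readout: OneGlo luminescence, 48 h post-transfection, TC32-NR0B1-luc vs TC32-CMV-luc in parallel. siRNA 20 nM final, RNAiMax lipid, 600 cells/well; z-score-MAD transformed, then seed-adjusted.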
UCUUGUGGAUGUAAUAUGC against SIMC1 registered a seed-corrected z-score of -0.283. In the case of UGUUCUCCUGCAGUUAUCC against WFDC3 it was -0.0122; in that of AGCUGUUCAAUGUCAAAGC against INMT, -4.2; in that of AAAGAGGUGAUAGAGCACG against PAQR4, -1.03.

Turning to AUAGGUUUGUGAUCCAACC against AAED1, the seed-corrected z-score is 0.186.

Regarding UGGUUUAUCAGUUUCAAUG against ARCN1, the seed-corrected z-score was -4.37. In the case of UAUUUUGCAAUAUCUUCUC against SLU7 it was -0.229. For AGAGGUUGUACAUUCUUCG against SESN2, the seed-corrected z-score was -2.47.

AUUGUAUACAGCGAGUUCU against GP1BA came in with a seed-corrected z-score of 0.181. Then UUUGCAAUUGAGGUGAGGC against ANP32D, with -0.262; and UAAUGUACAUCUCUCGUCC against CNGA1, with -2.2.

The sequence AUACCGAUCAUAGCACAUC against OR2A12 showed a seed-corrected z-score of 0.195.

The sequence UCAUGUAAUCUAGCGAUCG against ENTHD1 displayed a seed-corrected z-score of 0.768. Then AAGUUACCCACGUAGAUGC against SRSF1, with -1.35; and UUAAGAUUGACCUUUCUCC against KIAA1755, with -0.0251; and UAACAUAAUUAUAACCUCC against ZNF716, with 0.757. In the case of UGAUCUCAGUCCUCGCUGC against LINC01118 it was -0.476; in that of ACAAUAAUUAAGACAUUGC against OR4K1, 0.433. Then UUUUGGUCACUUCAAAUUC against MYDGF, with -2.17. AAAUUCGUAAGCUCUGUGG against C2orf70: the seed-corrected z-score was 1.37. Then UCCCAAUUCAGAUCUAUGG against FBXO42, with 0.112. In the case of UUCUUGUUCACUCUAAUUU against NFIC it was 0.384; in that of AAUGAGAAUAAAGUCUACC against OR51A4, -2.31.

The sequence UUCCAGCCCAUGAGAACCC against DKK2 yielded a seed-corrected z-score of 0.436. The sequence AAACAGGAAGGUGCUAUCG against GALT displayed a seed-corrected z-score of -0.3. As to AUUGCAGUCACGAUGAUGG against OR52I2, the seed-corrected z-score stood at -1.16. On to UUGGGUACCUCAGUCCACG against SNRPD2P1, for which the seed-corrected z-score was -5.01.

AACUUCUUCAAGGUAAUUG against PJA1 showed a seed-corrected z-score of 0.88. Sequence UUCCUCAAAACUGCAGACU against LOC729451 gave a seed-corrected z-score of -0.00746. UUCUGUGCUACUUUGUGCU against SSR3 yielded a seed-corrected z-score of 1.19. In the case of UUUGAUUUCAGCAUCUUCC against TSKS it was -3.12. In the case of UCAAGUUCUAUGAGAUUGG against ARRB1 it was 0.195; in that of AUCUUUGUUGCGGAGACUG against OR2T34, -0.514; in that of UAAGCUGCGUGUUUUUAUC against TRIM14, -2.45.

Consider UAAAGGUUGAGAAACUUGA against PRPF38A, for which the seed-corrected z-score is -2.42. Then UAUUCUUAUCUGUAAUCCC against LOC646736, with -0.205; and UAGGGUUGGACUUUUUGUC against CYB5R3, with 0.597; and UGGACUCCUACAUUACUGC against EFCAB13, with 0.0128. Take AUAGUUGACAUUCCGAACC against CDK5RAP3: the seed-corrected z-score was found to be 0.941. Then AGUUGUCCAACCAAUAGUC against EDRF1, with -3.95. Take UACUUUCAUAUGCAGGUCC against PCDH8: the seed-corrected z-score is -1.4. In the case of AAAUAAAACGUACAAAUAC against SCRT1 it was 0.713; in that of UUCAUCACAACCUUCCGUG against TLR5, 0.937; in that of UCAUCUACGAUAUUCAUGA against ADAMTS14, -0.269. Sequence UUGGAUUGGCGCUAUGUUC against ANKRD20A18P returned a seed-corrected z-score of -0.888.

As to UGCAUAGACAAGGCAGUCG against ZNRF2, the seed-corrected z-score was -2.35. Sequence AUACCGAAAACCUUCGCCC against ABCA3 displayed a seed-corrected z-score of 0.623. As to AUAGAUUAACCAUGUUUCC against KCNN3, the seed-corrected z-score was -0.34. UGGUCUGCAAAGGUAAUGC against PLRG1 returned a seed-corrected z-score of 0.251. In the case of UUUCGAACACGAAACAUUC against LOC340089 it was -0.0497; in that of AAAACUUCACCUUAUACUC against SDF4, -0.483. Then UGAUGGUAGAGUUCCAGUG against MYBL2, with -0.637; and UUAUGGUCUUGAGGUAAGG against RNF6, with 0.418; and UAAUGUACUCGUCACACCU against BICD2, with -2.89. Then UACCGAUUUGGUAAUAUCG against LY75, with -0.557; and UAACAUACUGGUCCCAUUG against PCTP, with -1.08; and ACUAGUACUGGGAAGGUCC against CDKN1C, with -2.28.

The sequence AAAUCUUGAUCUGUGACUC against EN2 displayed a seed-corrected z-score of 0.225. In turn, UCUCGUUCGGUAAUCUUCC against PPP2R2C gave a seed-corrected z-score of -0.613.

As for AGAAAAUCUAUCUUCCUCU against PFDN5, the seed-corrected z-score worked out at -0.0703. In the case of ACAUGAUCCAUCCAAAUGC against CD163 it was -0.0516; in that of AAAAGACAUACAUGAAGAC against GJB1, -0.779. Then UUAUUGGUUGUGACUUUCC against TSLP, with 0.686. As to UUUGUUGGGAUGUUGGGUG against SPATA12, the seed-corrected z-score was -2.1. Consider UCUUUAAGAAUUGCACAUC against NAAA, for which the seed-corrected z-score turned out to be -0.571. In the case of UGAAAUAUCUCCAGGAUCU against EFCAB12 it was 0.249. UUCAUAACUCUGUUGUGCC against FNBP1L came in with a seed-corrected z-score of 0.0737. Then UAGCAGAUGAGAGACUAUG against MRPS24, with -0.269; and UAGUCGUCAAGCACUUGGU against SFTPB, with -0.3.

The sequence UCUAGGGUCACUGUGACGG against RGS9BP returned a seed-corrected z-score of -0.834. Then UGACUAAGAACUGUAUCCC against CC2D2B, with -2.16; and UAAACUUCCCUUUAAAAAC against IRF8, with -0.00875; and UCAUAGUUUAGUUCUCGAG against BBS9, with 0.745.

UCCGUUUUCCACGUAGUGC against FRMD1 had a seed-corrected z-score of -0.836. In turn, UUCCUGAUUAGUAAUGUCG against RAB5B displayed a seed-corrected z-score of 0.136.

Sequence UUCGGUACACUCAUACGGC against ZNF300 returned a seed-corrected z-score of 0.363. Sequence UACAACAAUAGCCACAGCU against OR52W1 displayed a seed-corrected z-score of -2.15.

With UGGAUUGUCAACACCAAUG against CCT2, the seed-corrected z-score came out at -0.17. UAAAGGGAAAUUUCCACCA against CDH16 registered a seed-corrected z-score of 0.815. Then UUUCUUCCUGUGCACGUCA against OXCT2, with -0.277. In the case of AGACAUAACACCUUCUUCA against RPL10A it was -2.86; in that of UUCUGGAGCAGUUCGACAG against CNPPD1, 0.781. Then UUCAUGGUAGGAAAGGUCU against DXO, with 1.33; and UGAUGGUUGAAAUACUGGU against CITED2, with -2.05; and UUACUGGGAAUAGCACUGC against ITGA5, with 0.318.
